Test in all cases: log2 ratio of Biotin-Ahx-Ub-VS probe labelling (fragment/DMSO); higher = less target engagement (more negative = stronger competition), active = hit call of the paper (q ≤ 0.05, log2 ratio ≤ -1)
Common to all, as to conditions: compound concentration: 200 uM; treatment time: 3 h

One assay has as its target T1, USP42 (UniProt Q9H9J4).
T1 sequence (whole entry): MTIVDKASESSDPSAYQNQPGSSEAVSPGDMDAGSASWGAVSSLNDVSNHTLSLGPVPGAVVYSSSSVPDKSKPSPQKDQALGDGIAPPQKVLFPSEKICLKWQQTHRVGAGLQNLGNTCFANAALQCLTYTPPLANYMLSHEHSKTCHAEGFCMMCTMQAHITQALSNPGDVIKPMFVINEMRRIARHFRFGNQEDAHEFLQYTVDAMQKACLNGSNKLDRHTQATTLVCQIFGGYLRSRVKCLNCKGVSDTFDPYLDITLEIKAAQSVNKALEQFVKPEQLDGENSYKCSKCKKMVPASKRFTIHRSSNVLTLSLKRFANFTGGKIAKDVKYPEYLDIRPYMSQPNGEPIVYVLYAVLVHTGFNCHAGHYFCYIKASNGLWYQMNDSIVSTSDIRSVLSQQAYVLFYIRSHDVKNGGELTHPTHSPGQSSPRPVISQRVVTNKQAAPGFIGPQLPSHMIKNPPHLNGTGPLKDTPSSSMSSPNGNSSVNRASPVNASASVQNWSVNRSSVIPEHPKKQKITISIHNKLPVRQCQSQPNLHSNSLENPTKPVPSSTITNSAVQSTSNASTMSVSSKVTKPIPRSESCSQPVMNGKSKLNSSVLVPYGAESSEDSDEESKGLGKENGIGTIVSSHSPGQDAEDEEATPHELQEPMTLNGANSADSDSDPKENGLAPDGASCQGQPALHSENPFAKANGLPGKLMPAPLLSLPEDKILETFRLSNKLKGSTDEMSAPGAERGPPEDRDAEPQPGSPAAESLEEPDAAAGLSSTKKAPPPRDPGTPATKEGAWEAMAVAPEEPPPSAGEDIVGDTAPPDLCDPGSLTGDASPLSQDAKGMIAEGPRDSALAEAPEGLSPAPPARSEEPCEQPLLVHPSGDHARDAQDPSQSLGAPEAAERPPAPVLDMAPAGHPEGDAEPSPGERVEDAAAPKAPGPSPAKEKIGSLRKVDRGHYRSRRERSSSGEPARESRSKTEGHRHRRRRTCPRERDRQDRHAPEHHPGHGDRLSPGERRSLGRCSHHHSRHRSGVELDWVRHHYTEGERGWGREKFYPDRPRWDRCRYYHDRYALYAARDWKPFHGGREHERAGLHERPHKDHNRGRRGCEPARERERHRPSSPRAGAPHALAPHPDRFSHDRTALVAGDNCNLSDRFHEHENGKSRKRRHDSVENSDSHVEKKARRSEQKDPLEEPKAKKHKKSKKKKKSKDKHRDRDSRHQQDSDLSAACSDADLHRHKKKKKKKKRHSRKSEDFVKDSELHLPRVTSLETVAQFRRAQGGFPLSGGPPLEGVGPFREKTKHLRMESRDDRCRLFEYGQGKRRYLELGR
Summed up: (§1)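 Global-median-normalised Spectronaut label-free quantities were compared by unpaired t-test, and values are average log2 ratios of fragment over vehicle. Only proteins with ≥2 unique peptides were used. HEK293T lysate (495 µg per sample) was treated in triplicate with fragment at 200 µM or vehicle for 3 h and then with Biotin-Ahx-Ub-VS at 0.5 µM final for 1 h. Labelled DUBs were then NeutrAvidin-enriched, digested with LysC and trypsin, and run by diaPASEF LC-MS/MS.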

The next assay concerns the target USP46 (UniProt P62068). The procedure, abridged:
as §1

In a further assay the target is T2, USP47 (UniProt Q96K76).
T2 sequence (whole entry): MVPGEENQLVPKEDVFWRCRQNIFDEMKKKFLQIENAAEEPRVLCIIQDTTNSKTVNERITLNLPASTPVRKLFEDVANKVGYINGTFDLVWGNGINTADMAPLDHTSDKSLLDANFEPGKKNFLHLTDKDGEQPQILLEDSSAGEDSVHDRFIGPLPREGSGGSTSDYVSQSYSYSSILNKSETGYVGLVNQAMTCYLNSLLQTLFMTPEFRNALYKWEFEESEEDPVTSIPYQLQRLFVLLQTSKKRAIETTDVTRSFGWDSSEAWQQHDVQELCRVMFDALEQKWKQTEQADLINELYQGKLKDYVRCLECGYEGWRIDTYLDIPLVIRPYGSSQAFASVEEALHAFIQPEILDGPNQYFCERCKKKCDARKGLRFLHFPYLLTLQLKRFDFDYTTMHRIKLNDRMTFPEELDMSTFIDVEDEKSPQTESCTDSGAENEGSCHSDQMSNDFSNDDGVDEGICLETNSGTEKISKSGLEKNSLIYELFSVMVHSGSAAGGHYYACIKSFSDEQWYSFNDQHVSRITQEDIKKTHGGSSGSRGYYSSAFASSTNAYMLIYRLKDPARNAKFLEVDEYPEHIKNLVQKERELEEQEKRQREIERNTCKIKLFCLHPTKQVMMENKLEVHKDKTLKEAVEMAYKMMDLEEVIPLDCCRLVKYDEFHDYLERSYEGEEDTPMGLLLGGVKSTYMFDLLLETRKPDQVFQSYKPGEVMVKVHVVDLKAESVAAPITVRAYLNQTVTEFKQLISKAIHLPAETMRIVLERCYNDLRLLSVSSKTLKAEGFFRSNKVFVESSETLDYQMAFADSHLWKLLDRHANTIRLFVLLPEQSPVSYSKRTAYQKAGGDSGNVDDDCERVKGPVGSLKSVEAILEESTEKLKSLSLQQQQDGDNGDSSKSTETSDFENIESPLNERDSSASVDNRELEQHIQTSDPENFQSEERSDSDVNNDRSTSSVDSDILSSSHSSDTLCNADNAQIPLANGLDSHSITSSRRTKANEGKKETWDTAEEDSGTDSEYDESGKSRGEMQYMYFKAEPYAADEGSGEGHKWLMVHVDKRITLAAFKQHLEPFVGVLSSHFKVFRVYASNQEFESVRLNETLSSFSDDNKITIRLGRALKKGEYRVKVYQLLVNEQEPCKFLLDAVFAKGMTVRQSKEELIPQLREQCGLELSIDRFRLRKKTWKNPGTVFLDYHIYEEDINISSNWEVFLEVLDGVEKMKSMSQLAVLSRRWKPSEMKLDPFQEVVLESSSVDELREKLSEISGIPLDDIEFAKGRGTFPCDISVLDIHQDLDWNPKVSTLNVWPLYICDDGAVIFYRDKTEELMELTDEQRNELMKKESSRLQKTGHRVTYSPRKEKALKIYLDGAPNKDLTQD
Summed up: as §1

The next assay deals with T3, USP48 (UniProt Q86UV5).
T3 sequence (whole entry): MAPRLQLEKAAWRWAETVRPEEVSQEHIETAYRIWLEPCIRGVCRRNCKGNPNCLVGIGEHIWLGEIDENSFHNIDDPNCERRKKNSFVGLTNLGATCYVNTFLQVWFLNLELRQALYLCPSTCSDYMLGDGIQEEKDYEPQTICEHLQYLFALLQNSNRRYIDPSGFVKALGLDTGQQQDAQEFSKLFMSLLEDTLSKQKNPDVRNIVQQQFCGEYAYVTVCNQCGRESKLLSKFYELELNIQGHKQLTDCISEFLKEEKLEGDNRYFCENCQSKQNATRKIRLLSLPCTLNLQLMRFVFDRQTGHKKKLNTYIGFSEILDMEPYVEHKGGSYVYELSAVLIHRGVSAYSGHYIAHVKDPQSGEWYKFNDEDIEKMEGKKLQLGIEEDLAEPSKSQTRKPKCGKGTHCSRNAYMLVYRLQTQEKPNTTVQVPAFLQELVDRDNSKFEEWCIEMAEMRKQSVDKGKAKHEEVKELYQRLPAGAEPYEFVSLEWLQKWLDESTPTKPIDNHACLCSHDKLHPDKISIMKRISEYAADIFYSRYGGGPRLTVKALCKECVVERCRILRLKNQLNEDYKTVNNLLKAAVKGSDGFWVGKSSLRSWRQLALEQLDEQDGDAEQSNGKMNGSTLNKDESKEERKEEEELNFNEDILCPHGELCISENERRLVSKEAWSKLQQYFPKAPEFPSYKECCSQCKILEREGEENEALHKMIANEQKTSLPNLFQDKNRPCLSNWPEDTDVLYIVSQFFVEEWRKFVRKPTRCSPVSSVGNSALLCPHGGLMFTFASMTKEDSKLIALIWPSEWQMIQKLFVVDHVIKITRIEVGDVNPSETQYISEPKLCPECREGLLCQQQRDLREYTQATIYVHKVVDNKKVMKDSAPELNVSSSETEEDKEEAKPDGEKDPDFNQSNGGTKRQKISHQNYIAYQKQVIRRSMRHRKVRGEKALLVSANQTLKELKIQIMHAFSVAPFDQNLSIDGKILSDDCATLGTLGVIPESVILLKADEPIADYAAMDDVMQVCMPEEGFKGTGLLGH
The procedure, abridged:
as §1

The target of a further assay is T4, USP5 (UniProt P45974).
T4 sequence (whole entry): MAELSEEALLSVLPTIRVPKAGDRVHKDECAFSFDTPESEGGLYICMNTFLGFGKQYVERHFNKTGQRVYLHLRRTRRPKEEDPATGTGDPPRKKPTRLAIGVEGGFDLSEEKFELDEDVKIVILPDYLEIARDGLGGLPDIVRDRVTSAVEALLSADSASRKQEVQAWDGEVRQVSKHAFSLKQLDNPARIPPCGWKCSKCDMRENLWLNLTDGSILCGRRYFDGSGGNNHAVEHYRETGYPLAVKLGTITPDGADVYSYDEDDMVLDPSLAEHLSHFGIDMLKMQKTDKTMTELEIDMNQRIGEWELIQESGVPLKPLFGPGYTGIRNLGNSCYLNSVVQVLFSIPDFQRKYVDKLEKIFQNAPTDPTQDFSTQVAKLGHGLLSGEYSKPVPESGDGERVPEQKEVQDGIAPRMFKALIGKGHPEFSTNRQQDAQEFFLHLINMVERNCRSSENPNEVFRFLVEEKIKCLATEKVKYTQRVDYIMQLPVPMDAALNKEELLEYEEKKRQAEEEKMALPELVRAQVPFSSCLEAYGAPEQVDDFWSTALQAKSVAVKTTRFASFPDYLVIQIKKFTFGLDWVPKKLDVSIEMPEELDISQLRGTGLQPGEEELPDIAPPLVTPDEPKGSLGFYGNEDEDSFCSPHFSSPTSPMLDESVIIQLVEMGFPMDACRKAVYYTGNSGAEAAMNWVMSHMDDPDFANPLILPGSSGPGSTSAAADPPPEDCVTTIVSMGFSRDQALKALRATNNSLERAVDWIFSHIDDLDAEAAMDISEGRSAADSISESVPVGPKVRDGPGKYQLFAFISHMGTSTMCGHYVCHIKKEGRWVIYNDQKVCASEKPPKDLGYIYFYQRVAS
The procedure, abridged: as §1

The target of the next assay is USP54 (UniProt Q70EL1). The procedure, abridged:
as §1

For a further assay, the target named is USP7 (UniProt Q93009). Summed up:
as §1

For a further assay, the target named is T5, USP8 (UniProt P40818).
T5 sequence (whole entry): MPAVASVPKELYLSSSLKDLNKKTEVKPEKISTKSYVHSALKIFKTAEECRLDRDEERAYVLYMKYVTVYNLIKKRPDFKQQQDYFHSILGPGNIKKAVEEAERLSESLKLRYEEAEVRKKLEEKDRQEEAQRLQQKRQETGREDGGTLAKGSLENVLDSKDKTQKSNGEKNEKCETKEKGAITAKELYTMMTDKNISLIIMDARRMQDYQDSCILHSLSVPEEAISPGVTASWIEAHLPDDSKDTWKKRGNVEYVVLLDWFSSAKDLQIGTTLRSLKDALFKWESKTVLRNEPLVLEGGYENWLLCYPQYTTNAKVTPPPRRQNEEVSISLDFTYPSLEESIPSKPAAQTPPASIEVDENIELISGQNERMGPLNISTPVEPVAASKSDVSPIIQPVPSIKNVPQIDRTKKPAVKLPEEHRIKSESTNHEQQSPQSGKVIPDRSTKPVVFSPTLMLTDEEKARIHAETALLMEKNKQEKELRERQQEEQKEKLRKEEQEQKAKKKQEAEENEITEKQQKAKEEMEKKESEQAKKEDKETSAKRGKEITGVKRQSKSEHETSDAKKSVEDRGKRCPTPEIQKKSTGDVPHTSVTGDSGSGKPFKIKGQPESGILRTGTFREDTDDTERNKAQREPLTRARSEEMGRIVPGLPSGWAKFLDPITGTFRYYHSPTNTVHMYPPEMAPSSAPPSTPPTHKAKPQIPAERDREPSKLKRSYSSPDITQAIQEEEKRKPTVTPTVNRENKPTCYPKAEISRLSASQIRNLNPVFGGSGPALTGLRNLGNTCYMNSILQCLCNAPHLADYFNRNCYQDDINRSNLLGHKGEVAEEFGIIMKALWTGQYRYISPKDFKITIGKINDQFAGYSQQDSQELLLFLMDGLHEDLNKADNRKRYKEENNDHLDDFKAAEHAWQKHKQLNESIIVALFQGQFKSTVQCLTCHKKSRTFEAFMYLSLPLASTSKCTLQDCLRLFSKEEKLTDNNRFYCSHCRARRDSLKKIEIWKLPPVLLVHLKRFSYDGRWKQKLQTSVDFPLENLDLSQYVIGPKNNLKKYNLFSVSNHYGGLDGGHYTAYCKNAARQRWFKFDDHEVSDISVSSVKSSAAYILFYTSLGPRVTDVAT
Summed up: as §1

The target of the next assay is USP9X (UniProt Q93008). Summed up: as §1
In another assay the target is UniProt O00487. The procedure, abridged:
as §1

This is an account of results in the supplement of paper PMC11732987, “Enantioselective OTUD7B fragment discovery through chemoproteomics screening and high-throughput optimisation” (Communications Chemistry, 2025).

SMILES strings stand for the structures. Values without a mark were called inactive.

Sequence of USP54 (Q70EL1 whole entry): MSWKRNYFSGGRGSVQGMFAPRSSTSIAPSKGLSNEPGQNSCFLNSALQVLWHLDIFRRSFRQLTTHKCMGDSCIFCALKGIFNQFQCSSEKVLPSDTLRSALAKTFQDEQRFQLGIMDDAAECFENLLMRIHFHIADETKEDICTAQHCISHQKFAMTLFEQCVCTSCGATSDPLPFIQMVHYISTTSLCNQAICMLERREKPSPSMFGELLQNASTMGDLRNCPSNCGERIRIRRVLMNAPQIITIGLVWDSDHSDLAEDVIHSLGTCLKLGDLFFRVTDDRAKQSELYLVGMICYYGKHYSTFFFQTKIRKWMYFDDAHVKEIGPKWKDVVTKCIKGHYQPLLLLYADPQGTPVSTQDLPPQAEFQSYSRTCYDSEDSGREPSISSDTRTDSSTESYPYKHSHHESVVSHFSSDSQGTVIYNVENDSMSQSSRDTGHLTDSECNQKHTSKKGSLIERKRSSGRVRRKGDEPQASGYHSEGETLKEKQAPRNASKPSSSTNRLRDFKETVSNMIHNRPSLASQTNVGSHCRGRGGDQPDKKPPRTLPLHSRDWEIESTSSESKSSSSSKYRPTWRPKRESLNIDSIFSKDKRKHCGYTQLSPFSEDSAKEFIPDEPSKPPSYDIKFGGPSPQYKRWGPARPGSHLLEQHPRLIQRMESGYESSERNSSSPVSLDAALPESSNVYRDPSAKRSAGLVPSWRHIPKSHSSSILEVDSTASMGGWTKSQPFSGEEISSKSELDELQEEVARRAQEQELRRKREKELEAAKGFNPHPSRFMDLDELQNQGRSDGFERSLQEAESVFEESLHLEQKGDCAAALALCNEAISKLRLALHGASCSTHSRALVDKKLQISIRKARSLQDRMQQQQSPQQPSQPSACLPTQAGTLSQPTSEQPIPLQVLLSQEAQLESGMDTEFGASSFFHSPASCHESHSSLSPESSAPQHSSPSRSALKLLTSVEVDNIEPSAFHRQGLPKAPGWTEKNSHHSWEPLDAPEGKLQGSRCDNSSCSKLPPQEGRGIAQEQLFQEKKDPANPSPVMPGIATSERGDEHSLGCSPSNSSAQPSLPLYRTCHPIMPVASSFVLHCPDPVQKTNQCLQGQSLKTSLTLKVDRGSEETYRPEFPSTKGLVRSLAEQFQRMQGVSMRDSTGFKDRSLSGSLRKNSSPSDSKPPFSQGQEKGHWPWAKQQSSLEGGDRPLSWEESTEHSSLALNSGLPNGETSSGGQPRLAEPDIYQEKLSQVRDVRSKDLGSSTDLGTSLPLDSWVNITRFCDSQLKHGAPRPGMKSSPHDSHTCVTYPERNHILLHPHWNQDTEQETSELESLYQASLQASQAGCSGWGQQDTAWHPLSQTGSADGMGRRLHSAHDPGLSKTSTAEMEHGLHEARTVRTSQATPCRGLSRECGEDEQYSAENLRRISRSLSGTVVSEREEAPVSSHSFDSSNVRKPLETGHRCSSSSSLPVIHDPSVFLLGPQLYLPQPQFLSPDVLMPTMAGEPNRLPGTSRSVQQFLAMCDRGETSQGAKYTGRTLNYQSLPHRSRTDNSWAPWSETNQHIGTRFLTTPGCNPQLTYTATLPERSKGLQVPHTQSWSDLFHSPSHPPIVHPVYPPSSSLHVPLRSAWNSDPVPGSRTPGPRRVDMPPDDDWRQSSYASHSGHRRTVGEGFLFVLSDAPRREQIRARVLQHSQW
Sequence of USP7 (Q93009 whole entry, looked up): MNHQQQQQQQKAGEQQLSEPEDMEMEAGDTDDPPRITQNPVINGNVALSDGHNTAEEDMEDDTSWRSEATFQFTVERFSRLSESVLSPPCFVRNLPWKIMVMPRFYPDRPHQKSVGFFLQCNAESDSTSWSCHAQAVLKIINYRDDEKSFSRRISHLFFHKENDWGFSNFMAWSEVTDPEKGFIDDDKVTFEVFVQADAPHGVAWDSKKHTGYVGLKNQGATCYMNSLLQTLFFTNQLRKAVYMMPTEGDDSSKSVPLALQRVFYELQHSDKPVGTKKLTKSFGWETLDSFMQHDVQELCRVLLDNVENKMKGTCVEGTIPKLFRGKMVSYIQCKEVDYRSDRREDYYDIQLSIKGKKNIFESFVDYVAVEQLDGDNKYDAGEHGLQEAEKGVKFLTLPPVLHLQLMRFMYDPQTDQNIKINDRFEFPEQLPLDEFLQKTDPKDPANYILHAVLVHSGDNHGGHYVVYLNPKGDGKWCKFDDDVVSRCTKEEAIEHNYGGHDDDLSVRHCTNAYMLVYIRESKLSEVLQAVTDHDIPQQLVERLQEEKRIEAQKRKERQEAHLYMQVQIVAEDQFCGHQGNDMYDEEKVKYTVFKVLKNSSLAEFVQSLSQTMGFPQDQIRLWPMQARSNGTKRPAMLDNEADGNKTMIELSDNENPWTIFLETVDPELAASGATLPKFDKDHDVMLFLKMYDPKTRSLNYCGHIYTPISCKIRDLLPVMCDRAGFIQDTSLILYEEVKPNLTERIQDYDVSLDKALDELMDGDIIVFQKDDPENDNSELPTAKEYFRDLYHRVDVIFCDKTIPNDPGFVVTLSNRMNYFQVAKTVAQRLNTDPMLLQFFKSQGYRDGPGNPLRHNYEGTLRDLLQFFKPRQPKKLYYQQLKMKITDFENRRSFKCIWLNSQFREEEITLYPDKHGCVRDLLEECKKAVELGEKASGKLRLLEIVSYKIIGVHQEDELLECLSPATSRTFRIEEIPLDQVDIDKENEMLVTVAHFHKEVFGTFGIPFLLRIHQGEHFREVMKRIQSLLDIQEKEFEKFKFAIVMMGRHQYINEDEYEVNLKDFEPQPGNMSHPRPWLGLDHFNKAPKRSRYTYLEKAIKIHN
Sequence of UniProt O00487 (O00487 whole entry): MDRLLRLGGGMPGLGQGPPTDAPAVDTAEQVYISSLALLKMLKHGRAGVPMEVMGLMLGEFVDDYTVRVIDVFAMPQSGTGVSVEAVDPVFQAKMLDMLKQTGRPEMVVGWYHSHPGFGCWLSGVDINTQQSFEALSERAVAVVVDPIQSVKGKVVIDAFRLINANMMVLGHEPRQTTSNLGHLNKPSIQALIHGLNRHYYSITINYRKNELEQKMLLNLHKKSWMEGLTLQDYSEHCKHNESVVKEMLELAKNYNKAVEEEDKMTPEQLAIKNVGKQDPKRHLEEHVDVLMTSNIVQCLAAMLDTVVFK
Sequence of USP46 (P62068 whole entry): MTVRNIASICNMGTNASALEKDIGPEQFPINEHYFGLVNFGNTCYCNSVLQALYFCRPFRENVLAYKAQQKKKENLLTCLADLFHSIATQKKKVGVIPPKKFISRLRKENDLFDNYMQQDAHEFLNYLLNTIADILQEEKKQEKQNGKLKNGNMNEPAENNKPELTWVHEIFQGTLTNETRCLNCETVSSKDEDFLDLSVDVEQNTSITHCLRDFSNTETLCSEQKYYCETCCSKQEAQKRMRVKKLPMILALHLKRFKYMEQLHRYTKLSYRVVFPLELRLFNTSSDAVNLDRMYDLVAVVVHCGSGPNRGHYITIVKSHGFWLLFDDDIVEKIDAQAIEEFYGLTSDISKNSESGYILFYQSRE

As for `Cn1cc(CN(Cc2ccc(Cl)cc2)C(=O)CCl)cn1`, the “log2 ratio of Biotin-Ahx-Ub-VS probe labelling” value (“log2 ratio” below) with USP42 is 0.553; with USP46, -0.635; with USP47 it was -1.45 (active); with USP48, -0.598; with USP5, 0.00584; in the assay with USP54, -0.648. Further, the “log2 ratio” value in the assay with USP7 was -3.08 (active); with USP8 it was 0.0316; with USP9X, -0.441; with UniProt O00487 it was 0.0261.

As for `O=C(CCl)NCCc1ccc2c(c1)OCCO2`, the “log2 ratio” value with USP42 is 0.217; with USP46 it was 0.147; with USP47, 0.109; with USP48, -0.413; in the assay with USP5, -0.336; with USP54, 0.647. The “log2 ratio” value with USP7 was -0.433; in the assay with USP8, 0.0104; in the assay with USP9X, -0.26; with UniProt O00487 it was -0.093.
